According to PubChem BioAssay (NCATS):
Values without a mark were called inactive. Results filed as inconclusive are left out. Entries that show only a call come without a potency. For some assays here: Potency and affinity values are given separately. Calls of active or inactive are those of the source. Unless noted, no rule for the calls is given here.

What was measured:
[1] = Ebola virus entry assay, green fluorescence channel
[2] = Ebola virus entry assay, blue channel fluorescence
[3] = Ebola virus entry assay, ratio channel
[4] = Ebola virus entry assay, green channel fluorescence
[5] = Ebola virus entry assay, reporter ratio channel; Channel type: primary
[6] = Ebola virus entry assay, blue channel (ratio component)
[7] = qHTS assay for measurement of the activity of small molecule inhibitors on Zika virus induced Caspase-3 activity in human iPSC derived neural progenitor cells (hNPCs) (AID 1224857; active = well fitted inhibition curve with a large enough effect; also: nearly all actives have a fitted effect of over 65% in size); settings: hNPCs ZIKV-induced caspase-3/7, Caspase-Glo luminescence, 6 h; series mostly up to 45.7 µM
Method in brief: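 In medium with heparin 2 ug/ml and cyclopamine 2 uM, hNPCs (350 cells/well) received compound for one hour and then Zika virus at 2 FFU/cell; caspase activity was measured by Caspase-Glo 3/7 luminescence 6 h post-infection.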

[8] = qHTS assay for measurement of the activity of small molecule inhibitors on Zika virus induced Caspase-3 activity in human astrocytoma cells (AID 1224859; active = well fitted inhibition curve with a large enough effect); settings: SNB-19 ZIKV-induced caspase-3/7, luminescence, 6 h; series mostly up to 45.7 µM
Method in brief: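 A cell-based luminescent caspase-3/7 assay used SNB-19 cells infected with ZIKV (2 FFU/cell) for 6 h following 1 h compound pretreatment.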

Row | Compound | efficacy [1] [%] | outcome [2] | outcome [3] | outcome [4] | outcome [5] | outcome [6] | Potency [7] | outcome [8] | AC50 [5]
1 | Nc1ccncc1N | -16.5 | inactive | inactive | inactive | inactive | inactive |  |  | 
2 | Cc1cn([C@H]2C[C@H](F)[C@@H](CO)O2)c(=O)[nH]c1=O | -14.7 | inactive | inactive | inactive | inactive | inactive |  |  | 
3 | CCOC(=O)N1CCC(n2c(=O)[nH]c3cc(Cl)ccc32)CC1 | 43.9 | inactive | inactive | inactive | inactive | inactive |  |  | 
4 | CCOC(=O)C(=O)c1csc(NC=O)n1 | -15.8 | inactive | inactive | inactive | inactive | inactive |  |  | 
5 | Brc1c(NC2=NCCN2)ccc2nccnc12 | -28.5 | inactive | inactive | inactive | inactive | inactive |  |  | 
6 | O=C1OC(OC(=O)c2cccnc2Nc2cccc(C(F)(F)F)c2)c2ccccc21 (centres undefined) | -25.3 | inactive | inactive | inactive | inactive | inactive |  |  | 
7 | O=C1OC(c2ccc(O)cc2)(c2ccc(O)cc2)c2ccccc21 | -10.1 | inactive | inactive | inactive | inactive | inactive |  |  | 
8 | NNC(=O)CP(=O)(c1ccccc1)c1ccccc1 | 11.5 | inactive | inactive | inactive | inactive | inactive |  |  | 
9 | NS(=O)(=O)c1cc2c(cc1Cl)NC(C1CC3C=CC1C3)NS2(=O)=O (centres undefined) | -30.9 | inactive | inactive | inactive | inactive | inactive |  |  | 
10 | O=c1[nH]c(=O)c2ccccc2o1 | 15 | inactive | inactive | inactive | inactive | inactive |  |  | 
11 | CC(COc1ccccc1)NC(C)C(O)c1ccc(O)cc1 (centres undefined) | -32.1 | inactive | inactive | inactive | inactive | inactive |  |  | 
12 | N=C(N)c1ccc(OCCCOc2ccc(C(=N)N)cc2)cc1 | 14.7 | inactive | inactive | inactive | inactive | inactive |  |  | 
13 | CC(C)(C)c1ccc(C(=O)CCCCl)cc1 | -23.2 | inactive | inactive | inactive | inactive | inactive |  |  | 
14 | CN1CCCN=C1/C=C/c1cccs1 | -15 | inactive | inactive | inactive | inactive | inactive |  |  | 
15 | CCc1cccc2c(CCO)c[nH]c12 | -22.1 | inactive | inactive | inactive | inactive | inactive |  |  | 
16 | O=C(O)C(Cc1cc(I)c(O)c(I)c1)c1ccccc1 (centres undefined) | -25.4 | inactive | inactive | inactive | inactive | inactive |  |  | 
17 | Cc1[nH]c(C)c(Cl)c(=O)c1Cl | 22.5 | inactive | inactive | inactive | inactive | inactive |  |  | 
18 | CCC1NC(=O)c2cc(S(N)(=O)=O)c(Cl)cc2N1 (centres undefined) | -10.3 | inactive | inactive | inactive | inactive | inactive |  |  | 
19 | COC(=O)c1cc(S(N)(=O)=O)ccc1OC | -31.2 | inactive | inactive | inactive | inactive | inactive |  |  | 

Row | Compound | efficacy [1] [%] | outcome [2] | outcome [3] | outcome [4] | outcome [5] | outcome [6] | Potency [7] | outcome [8] | AC50 [5]
20 | CCN[C@H]1C[C@H](C)S(=O)(=O)c2sc(S(N)(=O)=O)cc21 | 10.6 | inactive | inactive | inactive | inactive | inactive |  |  | 
21 | CCCCN(CCCC)C(C(N)=O)c1ccc(OC)cc1 (centres undefined) | 14.3 | inactive | inactive | inactive | inactive | inactive |  |  | 
22 | O=C(O)[C@H](O)[C@@H](O)[C@H](O[C@@H]1O[C@H](CO)[C@H](O)[C@H](O)[C@H]1O)[C@H](O)CO | 24.3 | inactive | inactive | inactive | inactive | inactive |  |  | 
23 | O=C(O)Cc1ccc2c(c1)C(=O)c1ccccc1CO2 | 17 | inactive | inactive | inactive | inactive | inactive |  |  | 
24 | CCCc1cc(C(N)=S)ccn1 | -10.8 | inactive | inactive | inactive | inactive | inactive |  |  | 
25 | Oc1ccc(O)cc1 | 16.5 | inactive | inactive | inactive | inactive | inactive |  |  | 
26 | NC(CSCC(=O)O)C(=O)O (centres undefined) | -16 | inactive | inactive | inactive | inactive | inactive |  |  | 
27 | CCN(CC)C(=O)C1CN2CCc3cc(OC)c(OC)cc3C2CC1OC(C)=O (centres undefined) | -20.8 | inactive | inactive | inactive | inactive | inactive |  |  | 
28 | Cc1c(F)cc2c(=O)c(C(=O)O)cn3c2c1CCC3C (centres undefined) | 17.9 | inactive | inactive | inactive | inactive | inactive |  |  | 
29 | N[C@@H](Cc1ccc(O)cc1)C(=O)O | 37.7 | inactive | inactive | inactive | inactive | inactive |  |  | 
30 | O=C(O)c1ccc(OCCN2CCCCC2)cc1 | -23.5 | inactive | inactive | inactive | inactive | inactive |  |  | 
31 | O=C(CCNNC(=O)c1ccncc1)NCc1ccccc1 | -17 | inactive | inactive | inactive | inactive | inactive |  |  | 
32 | CN1C(=O)CC(c2ccccc2)C1=O (centres undefined) | 12.2 | inactive | inactive | inactive | inactive | inactive |  |  | 
33 | CC(C)C(=O)OCc1cccc(OC(=O)[C@@H]2N3C(=O)[C@@H](NC(=O)Cc4ccccc4)[C@H]3SC2(C)C)c1 | -28.9 | inactive | inactive | inactive | inactive | inactive |  |  | 
34 | C=C(C)C(=O)OCC(O)CO (centres undefined) | -24.2 | inactive | inactive | inactive | inactive | inactive |  |  | 
35 | CCCCNc1cc(C(=O)O)cc(S(N)(=O)=O)c1Oc1ccccc1 | -14.8 | inactive | inactive | inactive | inactive | inactive |  |  | 
36 | CC(C)NC(=O)c1ccc(C=O)cc1 | 10.7 | inactive | inactive | inactive | inactive | inactive |  |  | 
37 | OC1C(O)C(O)C(O)C(O)C1O (centres undefined) | 12.1 | inactive | inactive | inactive | inactive | inactive |  |  | 
38 | COC(=O)[C@@H](N)Cc1ccc(O)c(O)c1 | -12 | inactive | inactive | inactive | inactive | inactive |  |  | 

Row | Compound | efficacy [1] [%] | outcome [2] | outcome [3] | outcome [4] | outcome [5] | outcome [6] | Potency [7] | outcome [8] | AC50 [5]
39 | COc1nc(C)nc(Cl)c1NC1=NCCN1 | -23.1 | inactive | inactive | inactive | inactive | inactive |  |  | 
40 | CCCN(CCC)C(=O)C(CCC(=O)O)NC(=O)c1ccccc1 (centres undefined) | 17.5 | inactive | inactive | inactive | inactive | inactive |  |  | 
41 | NC(=O)NNc1ccccc1 | -21.6 | inactive | inactive | inactive | inactive | inactive |  |  | 
42 | CCOC(=O)[C@H](CCc1ccccc1)N[C@@H](C)C(=O)N1C(=O)N(C)C[C@H]1C(=O)O | -14.8 | inactive | inactive | inactive | inactive | inactive |  |  | 
43 | O=C(O)/C=C/c1ccc(Cn2ccnc2)cc1 | -14.9 | inactive | inactive | inactive | inactive | inactive |  |  | 
44 | COc1cc(C(=O)NCCCCCC(=O)O)cc(OC)c1OC | -33.5 | inactive | inactive | inactive | inactive | inactive |  |  | 
45 | COc1ccc(CN(CCN(C)C)c2ncccn2)cc1 | -18 | inactive | inactive | inactive | inactive | inactive |  |  | 
46 | CC(C)C(=O)Nc1cccc(C2CN3CCSC3=N2)c1 (centres undefined) | -12.5 | inactive | inactive | inactive | inactive | inactive |  |  | 
47 | CC(=O)OC/C=C(C)/C=C/C=C(C)/C=C/C1=C(C)CCCC1(C)C | -18.2 | inactive | inactive | inactive | inactive | inactive |  |  | 
48 | CCn1cc(C(=O)O)c(=O)c2cc(F)c(N3CCNCC3)nc21 | -17.3 | inactive | inactive | inactive | inactive | inactive |  |  | 
49 | O=C(NCCc1c[nH]c2ccccc12)c1cccnc1 | 15.6 | inactive | inactive | inactive | inactive | inactive |  |  | 
50 | O=C(O)c1ccccc1Nc1cc(Cl)ccc1C(=O)O | -12.4 | inactive | inactive | inactive | inactive | inactive |  |  | 
51 | COc1ccc2c(C(=O)c3ccc(Cl)cc3)c(C)n(CC(=O)O)c2c1 | 38 | inactive | inactive | inactive | inactive | inactive | inactive | inactive | 
52 | NC(=O)CC[C@@H](N)C(=O)O | -11.5 | inactive | inactive | inactive | inactive | inactive |  |  | 
53 | Cc1nnc(C(=O)NC(C)(C)c2nc(C(=O)NCc3ccc(F)cc3)c(O)c(=O)n2C)o1 | -16.5 | inactive | inactive | inactive | inactive | inactive |  |  | 
54 | Cn1cc(C(=O)[C@@H]2CCc3nc[nH]c3C2)c2ccccc21 | 15.9 | inactive | inactive | inactive |  | inactive |  |  | 39.8 µM (active)
55 | CSc1ccc(C(=O)c2[nH]c(=O)[nH]c2C)cc1 | 19.8 | inactive | inactive | inactive | inactive | inactive |  |  | 
56 | Nc1c(NC/C=C\COc2cc(CN3CCCCC3)ccn2)c(=O)c1=O | -32.1 | inactive | inactive | inactive | inactive | inactive |  |  | 
57 | C/C=C/c1ccc(OC)cc1 | -25.2 | inactive | inactive | inactive | inactive | inactive |  |  | 
